The text below walks through data of PubChem BioAssay AID623868 (Vanderbilt High Throughput Screening Facility, 2012).

The campaign covered roughly 2,100 compounds. About 760 (36%) were called active. The list is a sample of the results. Unmarked numbers belong to inactive results.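 How the source made its calls: active means thallium-flux fluorescence traces judged by eye to show enhanced or reduced glutamate response, manual score 1 or -1, so both directions (some results past the limit were not filed as active); inactive means the rest, including fluorescent or raised-baseline compounds.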

This test in a line: non-GIRK thallium flux modulation in mGlu8 cells, confirmation, counter-screen for GIRK activator project, cell-based, HEK-293 rmGlu8, no GIRK (AID 623868).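 Further: extra codes mark interference with 3 for fluorescent and 4 for baseline rise.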 The settings on record: thallium flux fluorescence, at 10 µM, actives lie on both sides, codes: 1 enhancer, -1 blocker, 0 none, thallium stimulus containing EC20 glutamate. In general terms: The purpose of a counterscreen is to sort out artefacts and off-target activity.
In the case of `CCOC(=O)C1=C(CC)Nc2ccccc2N=C1NC(=O)Nc1ccc(Cl)c(Cl)c1`, the manual score was 0.

On to `CCOC(=O)c1c(NC(=S)NCCc2ccccc2)sc2c1CC(C(C)C)OC2` (stereo not drawn), for which the manual score is 0.

With `COc1ccc(CNCCC(c2ccc(F)cc2)c2ccc(OC)cc2)cc1` (stereo not drawn), the manual score was 0.

For the compound `CSc1cccc(NC(=O)COc2ccccc2)c1`, the manual score is 0.

In the case of `O=C(COC(=O)C1CC2C=CC1C2)Nc1ccc2c(c1)OC(F)(F)O2` (stereo not drawn), the manual score was 0.

With `CCNc1ccc2noc3c2c1C(=O)c1ccccc1-3`, the manual score is 0.

Consider `CCOC(=O)c1ccccc1Nc1cn(C(C)=O)c2ccccc12`, for which the manual score was 0.

With `CCCCOc1ccc(C(=O)NNC(=S)NC(=O)CC)cc1`, the manual score is 1 (active).

Turning to `O=C(/C=C/c1ccccc1)NC(NC(=S)Nc1cc(Cl)ccc1Cl)C(Cl)(Cl)Cl` (stereo not drawn), the manual score was 0.

On to `CN(C)S(=O)(=O)c1cccc(NC(=O)COc2cccc(C#N)c2)c1`, for which the manual score was 0.

As to `COc1ccccc1C(c1nnnn1CCc1ccccc1)N1CCCCCC1` (stereo not drawn), the manual score is 0.

For `O=C(N/N=C/c1ccc(Sc2ccccn2)o1)c1cc2ccccc2cc1O`, the manual score was 1 (active).

As for `CN(c1ccccc1)S(=O)(=O)c1ccc(NC(=S)NC(=O)c2ccccc2)cc1`, the manual score was 0.

In the case of `O=c1c2ccccc2[nH]c(=S)n1CCCN1CCN(C2CCCCC2)CC1`, the manual score was 1 (active).

For `COc1ccc(-c2nnc(CSc3nc4ccccc4c(=O)n3C)o2)cc1OC`, the manual score is -1 (active).

As to `COC(=O)c1sc(NC(=S)NC(=O)c2ccccc2Cl)nc1C`, the manual score was 1 (active).

With `CC(=O)C1=C(C)NC(SCC(=O)c2ccc(Cl)cc2Cl)=C(C#N)C1c1ccco1` (stereo not drawn), the manual score was -1 (active).

Turning to `Cc1c(C(=O)O)c(=S)sn1CCOc1ccccc1`, the manual score was -1 (active).

In the case of `CCCn1c(=O)c2ccccc2n2c(SCc3nc4ccccc4s3)nnc12`, the manual score was -1 (active).

For the compound `O=C(CCS(=O)NCc1ccccc1)NCc1ccccc1` (stereo not drawn), the manual score is 0.

As to `O=C(c1ccccc1Oc1ccccc1)N1CCN(c2ccccc2)CC1`, the manual score was 0.

Consider `CSc1ccccc1C(=O)Nc1cccc(C(C)=O)c1`, for which the manual score was 0.

As to `CC(NC(=O)c1ccccc1NC(=O)CSc1nnnn1C)c1ccccc1` (stereo not drawn), the manual score is 0.

Consider `O=S(=O)(Nc1cc(Sc2cccc3cccnc23)c(O)c2ccccc12)c1ccc(F)cc1`, for which the manual score is 0.

On to `Cc1ccccc1Cn1c(=N)n(CC(=O)c2ccco2)c2ccccc21`, for which the manual score is 0.

For the compound `CCOc1ccccc1N1CCN(S(=O)(=O)c2cccs2)CC1`, the manual score was 0.

`Cc1ccc(C(=O)Nc2nc(-c3ccccc3)c(-c3ccccc3)o2)cc1`: the manual score was 1 (active).

`CCN(CC)S(=O)(=O)c1csc(C(=O)NCc2ccccc2)c1`: the manual score was 0.

Regarding `O=C(NNS(=O)(=O)c1cc(Cl)cc(Cl)c1)c1sccc1-n1cccc1`, the manual score was 0.

`Cc1ccc(C)c(OCC(=O)Nc2nc3ccc([N+](=O)[O-])cc3s2)c1C`: the manual score was 0.

For `CCn1c(=O)cc(OCC(=O)Nc2cccc(C)n2)c2ccccc21`, the manual score was 0.

Consider `Cc1cc(C(=O)OCC(=O)Nc2ccc(F)cc2)c(C)o1`, for which the manual score is 0.

Consider `CSc1nc(N2CCOCC2)c2c(c1C#N)CC(C)(C)OC2`, for which the manual score was 0.

Turning to `CCC1(C)OCC(Cn2c3ccccc3c3ccccc32)O1` (stereo not drawn), the manual score is 0.

As for `C=CCN(CC=C)C(=S)NC(=O)/C=C/c1ccc(C)cc1`, the manual score was 1 (active).

`COc1cccc(NC(=O)COc2ccc(C)cc2)c1`: the manual score was 0.

As to `COc1ccc(C(=O)CC(=O)C(=O)NCCc2cccc(C)c2)cc1`, the manual score was 0.5.

In the case of `CC1(C)CC(=O)C2=C(C1)OC(/N=C/N1CCOCC1)=C(C#N)C2c1ccccc1` (stereo not drawn), the manual score is -1 (active).

`O=C(CN1CCN(Cc2ccccc2)CC1)Nc1cccc(C(F)(F)F)c1`: the manual score is 0.

Regarding `CC1CCCC(NC(=O)Nc2cccs2)C1C` (stereo not drawn), the manual score is 0.

As to `O=C(c1ccc(COc2c(F)c(F)c(F)c(F)c2F)o1)N1CCN(Cc2ccc3c(c2)OCO3)CC1`, the manual score was 0.

As for `COc1ccc(C(=S)Nc2ccc(N(C)C)cc2)cc1`, the manual score was 0.

For `CCc1cc(C(=O)NNC(=S)Nc2ccccc2C)cs1`, the manual score is 1 (active).

For the compound `O=C(C1CCCN1S(=O)(=O)c1cccc2cccnc12)N1CCc2ccccc21` (stereo not drawn), the manual score was 0.

In the case of `O=C(NC(=S)N(CCc1ccccc1)CCc1ccccc1)c1ccco1`, the manual score was 1 (active).

On to `C=CCn1c(=S)[nH]c2ccc(Br)cc2c1=O`, for which the manual score is 1 (active).

`Cc1cccc(OCC(O)Cn2c(=N)n(CCN3CCCCC3)c3ccccc32)c1` (stereo not drawn): the manual score is 0.

Turning to `CC(C)CCOP(=O)(c1ccc(N(C)C)cc1)C(O)c1ccccn1` (stereo not drawn), the manual score is 0.

As to `Fc1ccc(NC(=S)N/N=C/c2ccc(F)c(F)c2)c(F)c1`, the manual score is 1 (active).

As for `O=C(Nc1nnc(-c2ccc3c(c2)CCCC3)o1)c1ccc(Cl)cc1Cl`, the manual score was 1 (active).

For the compound `CN(C)CCNc1ncnc2c1cnn2-c1ccc(Cl)cc1`, the manual score is 0.

As to `CCOC(=O)Cc1csc(NC(=S)NC(=O)c2ccccc2Br)n1`, the manual score is 1 (active).

For the compound `Cc1ccc(C2CC2c2n[nH]c(=S)n2-c2ccc(Cl)cc2)cc1` (stereo not drawn), the manual score was 0.

`CCOC(=O)N1CCN(C(=O)c2oc3ccc(S(=O)(=O)N4CC(C)CC(C)C4)cc3c2C)CC1` (stereo not drawn): the manual score was 0.

As to `N#CC1=C(N)Oc2n[nH]c(-c3cccs3)c2C1c1ccoc1` (stereo not drawn), the manual score is 0.

Turning to `O=C(NC(=S)Nc1ccc(N2CCCCC2)cc1)c1ccco1`, the manual score was 1 (active).

Take `CCN(CC)CCN1C(=O)c2oc3ccccc3c(=O)c2C1c1ccccc1` (stereo not drawn): the manual score is 0.5.

Take `Clc1ccc2c(c1)C(N1CCNCC1)Cc1ccccc1S2` (stereo not drawn): the manual score is 0.

Turning to `CCOC(=O)c1nn(-c2ccc(F)cc2)c(C)c1C(C)=O`, the manual score is 0.

On to `Cc1ccc2cccc(Oc3nnnn3-c3ccccc3)c2n1`, for which the manual score is 0.

As for `O=C(NC(=S)NCCc1ccccc1)c1ccco1`, the manual score is 1 (active).

Consider `CCCCn1c(SCC(N)=O)nc2c(sc3ccccc32)c1=O`, for which the manual score was 1 (active).

`Cc1ccc(C(=O)NC(=S)Nc2ccccc2C(F)(F)F)cc1C`: the manual score was 1 (active).

As for `S=C(Nc1ccccc1)Nc1cc(Cl)ccc1Oc1ccccc1`, the manual score is 0.

With `S=c1[nH]nc(-c2ccc(Br)o2)n1Cc1ccccc1`, the manual score is 1 (active).

`CCc1nc(SCC(=O)Nc2nnc(CC)s2)c2c(C)c(C)sc2n1`: the manual score was 1 (active).

Consider `COc1cccc(NC(=O)NC2(C(F)(F)F)Oc3ccccc3O2)c1`, for which the manual score was 0.

Take `CC1=CC(C)(C)n2c(O)c(N=NC(N)=S)c3cccc1c32`: the manual score is 0.5.

As to `C=C(C)C1CC=C(C)/C(=N/NC(=O)COc2cccc(C)c2)C1` (stereo not drawn), the manual score was 0.

As to `CN1CC=C2C(C#N)=C(N)C(C#N)(C#N)[C@H](c3cccc(Cl)c3)C2C1` (stereo partly drawn), the manual score is 3.

On to `Fc1ccc(NC(=S)Nc2ccccc2OC(F)F)cc1Cl`, for which the manual score was 0.

With `CCCn1c(SC(C(=O)Nc2cc(C)ccc2OC)c2ccccc2)nc2ccccc2c1=O` (stereo not drawn), the manual score was 1 (active).

On to `Cc1ccc2nsnc2c1S(=O)(=O)Nc1cccc2nsnc12`, for which the manual score was 1 (active).

For `CC(=O)c1c(C)[nH]c(C(=O)CSc2ncnc3sc(-c4ccccc4)cc23)c1C`, the manual score was 1 (active).

On to `CC(C)N(C(=O)CN(C#N)c1nc(N(C)C)nc(N(C)C)n1)c1ccccc1`, for which the manual score is 0.

On to `Fc1cccc2sc(Nc3nc4ccccc4s3)nc12`, for which the manual score is 0.

Consider `Cc1cc2c(cc1C)C(=O)NC(C)(C)C2`, for which the manual score was 0.

`Cc1cccc(NC(=S)NNC(=O)c2sccc2C)c1`: the manual score was 1 (active).

As for `CCCC(=O)Nc1ccc(NC(=O)C23CC4CC(CC(C4)C2)C3)cn1`, the manual score was 0.

As to `Cc1ccc(OCC(=O)Nc2ccc(C)c(S(=O)(=O)N3CCCCC3)c2)c([N+](=O)[O-])n1`, the manual score was 0.

For the compound `CS(=O)(=O)N(CC(=O)NCc1ccco1)c1ccc(Cl)c(C(F)(F)F)c1`, the manual score is 0.

`COc1ccc(C2C(C(N)=O)=C(C)Nc3nc(-c4cccc(Cl)c4)nn32)cc1OC` (stereo not drawn): the manual score was 0.

In the case of `Cc1ccn2c(NC3CCCCC3)c(C(C)C)nc2c1`, the manual score was 0.

For `Cc1nc(N2CCN(C(=O)COc3ccccc3)CC2)c2c(C)c(C)sc2n1`, the manual score is -1 (active).

As for `CCn1c(NC(=S)Nc2ccccc2)nc2ccccc21`, the manual score is 1 (active).

With `C1CCC2(CC1)OCC1(CO2)COC2(CCCCC2)OC1`, the manual score is 0.

Take `S=c1[nH]nc(-c2cc3c(s2)-c2ccccc2CC3)o1`: the manual score is 1 (active).

Take `Cc1c(C(=O)O)sc2nc3n(c(=O)c12)CCC(C)CC3` (stereo not drawn): the manual score was 0.

As to `CCOC(=O)c1c(NS(=O)(=O)c2cccc(OC)c2)sc2c1CCC2`, the manual score is 1 (active).

For the compound `Cn1cc(CCC(=O)NCc2ccc3c(c2)OCO3)c2ccccc21`, the manual score was 0.

Regarding `COc1ccc(CCNC(=O)CSc2nnc(-c3ccc(F)cc3)c3ccccc23)cc1OC`, the manual score is -1 (active).

Regarding `CCCN1C(=O)/C(=C/c2ccc(C)s2)NC1=S`, the manual score was 1 (active).

In the case of `O=C1CC(C(F)(F)C(F)(F)C(F)(F)F)=Nc2ccccc2N1`, the manual score was 0.

As to `CCOC(=O)/C(=C\C=C1/Sc2cc(OCC)c(OCC)cc2N1CC)C(C)=O`, the manual score is 3.

In the case of `O=c1c2cccnc2[nH]c(=S)n1Cc1ccccc1`, the manual score was 1 (active).

On to `O=C(CCSCc1cccc(Cl)c1)NCCc1ccc(Cl)cc1`, for which the manual score was 0.

Regarding `C/C(=N\NC(=O)COc1ccc(C)cc1C(C)C)c1ccc(-n2ccnc2)cc1`, the manual score was 0.

`CCOC(=O)CSc1nc2c(sc(=S)n2-c2ccccc2OC)c(=O)n1Cc1ccco1`: the manual score was -0.5.

In the case of `O=C(CSc1nnc(-c2c[nH]c3ccccc23)n1-c1ccc(F)cc1)NCc1ccco1`, the manual score was -1 (active).

Consider `Cc1cccc(-n2c(C)nc3sccc3c2=O)c1`, for which the manual score was 0.

As to `CC(C)CNC(=S)NC(=O)c1ccc([N+](=O)[O-])cc1`, the manual score is 1 (active).

For `CC(C)Cn1cnc2sc3c(c2c1=N)CCCC3`, the manual score is 0.

On to `Cc1ccccc1Nc1nc2nonc2nc1N1CCOCC1`, for which the manual score was 0.
